Screens deposited in PubChem BioAssay by several laboratories.
BAP1 block – inhibitors of human BAP1 deubiquitinase. Q92560. recombinant BAP1, Ub-AMC hydrolysis fluorescence kinetic; active compounds read low. calls only at 20 µM. hit rate 0.48% among 72,000. AID 436;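 active = activity remaining at or below 50% of control, provided the compound also passes the data quality filters; inactive = the rest, including low values that fail the filters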;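 also: 100% = DMSO wells rate and 0% = substrate alone blank rate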
hDAT+cocaine – modulates human dopamine transporter uptake under cocaine; LLC-PK1 hDAT cells, [14C]-dopamine uptake with cocaine IC80; actives deviate in either direction; AID 449768; hit rate 1.3% among 110,000; B-score at 10 µM; Q01959;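 active = Z score or B-score, a plate-position-corrected score, falls beyond the plate's 99.7% confidence bounds, in either direction; inactive = both scores lie inside the 99.7% bounds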;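 also: scored against the spread of the other compound wells on the same plate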
Target sequence (Q01959 whole entry, looked up): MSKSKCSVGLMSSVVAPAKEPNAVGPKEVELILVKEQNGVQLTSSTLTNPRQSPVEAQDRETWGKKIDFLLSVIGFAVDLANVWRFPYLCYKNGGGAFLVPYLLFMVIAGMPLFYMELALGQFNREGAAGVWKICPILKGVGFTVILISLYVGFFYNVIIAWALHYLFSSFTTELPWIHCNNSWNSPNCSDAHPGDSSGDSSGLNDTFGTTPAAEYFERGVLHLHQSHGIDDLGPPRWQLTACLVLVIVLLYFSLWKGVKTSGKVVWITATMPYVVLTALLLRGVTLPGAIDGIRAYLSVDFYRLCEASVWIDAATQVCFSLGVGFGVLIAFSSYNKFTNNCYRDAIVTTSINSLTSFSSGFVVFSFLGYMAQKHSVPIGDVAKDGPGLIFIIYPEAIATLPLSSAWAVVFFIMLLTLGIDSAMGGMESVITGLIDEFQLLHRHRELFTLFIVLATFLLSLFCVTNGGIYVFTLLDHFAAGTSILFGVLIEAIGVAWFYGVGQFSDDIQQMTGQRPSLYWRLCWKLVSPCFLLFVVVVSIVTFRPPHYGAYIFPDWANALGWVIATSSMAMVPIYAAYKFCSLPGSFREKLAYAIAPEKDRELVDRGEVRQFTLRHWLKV
D1 mod – allosterically modulates the human D1 dopamine receptor | hit rate 5.9% among 58,000 | P21728 | HEK293 D1, CRE-luciferase, dopamine EC30 potentiation; actives deviate in either direction | B-score at 10 µM;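 active = luminescence count or its row- and column-corrected plate score outside the 99.7% band of the plate's sample wells, on either side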
D1 PAM confirm – D1 receptor (human) allosteric modulation, confirmed. shares compounds with D1 mod. HEK293 D1 CRE-luciferase, dopamine EC30 potentiation; active compounds read high. luminescence at 10 µM. hit rate 88% among 2,200. AID 642;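 active = luminescence in either of two replicates above the same-plate mean plus 3 SD of the low-dose dopamine control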
D1 no dopamine – secondary test of D1 modulators: activity without dopamine; shares compounds with D1 mod; HEK293 D1 CRE-luciferase, luminescence, no dopamine; active compounds read high; luminescence at 10 µM; hit rate 0.8% among 1,900; AID 646; in the data active = luminescence above about 3900
Isoprot counter – counter-screen for D1 modulators: isoproterenol response in HEK293 cells. shares compounds with D1 mod. HEK293 D1 CRE-luciferase, isoproterenol EC30 counter-screen; active compounds read high. luminescence at 10 µM. hit rate 63% among 2,200. AID 647;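 active = luminescence in either replicate above plate mean of wells with a partly effective reference agonist dose plus 3 SD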;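 also: isoproterenol raises cAMP through native beta-adrenoceptor Gs so signal bypasses D1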
* marks the source's active call; other numbers are inactive results; i = inactive; . = no result shown. Shown is part of a subset that was picked to be rich in hits.

SMILES | BAP1 block | hDAT+cocaine | D1 mod | D1 PAM confirm | D1 no dopamine | Isoprot counter
Cc1ccc(C(=O)c2sc3nc(N)c(C#N)c(-c4ccc(C(C)C)cc4)c3c2N)cc1 | i | . | . | . | . | .
Cc1cc(C)nc(SCC(=O)Nc2ncc3c(n2)CC(C)(C)CC3=O)n1 | i | 1.4 | 5.3* | 7004* | 1576 | 2664
CC(CN(C)Cc1ccccc1)OC(=O)c1cccs1 (centres undefined) | i | 0.21 | -0.3 | . | . | .
Cc1cccc(Nc2ncc([N+](=O)[O-])cc2[N+](=O)[O-])n1 | i | . | . | . | . | .
O=C(O)COc1c(-c2ccccc2)oc2ccccc2c1=O | . | 0.69 | . | . | . | .
Cc1ccc(-c2cc(-c3ccccc3)c(C#N)c(N)n2)o1 | i | -0.56 | -0.73 | . | . | .
Cc1ccc(C(=O)Nc2cccc(-c3nc4ccccc4s3)c2)cc1 | i | . | . | . | . | .
Nc1nc2n(n1)C(c1cccs1)CC(c1ccc(F)cc1)N2 (centres undefined) | i | -1.1 | . | . | . | .
Cc1nc(N2CCN(c3ccccc3)CC2)nc2c1C(=O)CC(C)C2 (centres undefined) | i | 1.1 | 0.11 | . | . | .
Cc1ccc(-c2cc(-c3ccccc3Cl)c(C#N)c(N)n2)o1 | i | 0.1 | -0.18 | . | . | .
c1csc(-c2nn3c(Cn4nnc5ccccc54)nnc3s2)c1 | i | 0.13 | 5.6* | 9180* | 1476 | 3180
CCCOc1ccc(C(=O)Nc2ccc(N3CCN(C(C)=O)CC3)cc2)cc1 | i | 0.2 | 3* | 6192 | 1528 | 2336
CCOc1ccc(S(=O)(=O)N2CCN(c3ccccc3OC)CC2)c2cccnc12 | i | -0.021 | . | . | . | .
CCN(CC)C(=O)CSc1nc2cc3c(cc2c(=O)n1Cc1ccc2c(c1)OCO2)OCO3 | . | -0.12 | 1.8 | . | . | .
c1ccc(-c2csc3ncn4cnnc4c23)cc1 | i | 0.73 | 18* | 18512* | 1700 | 4824*
COC(=O)c1sc(-c2ccccc2)cc1NC(=O)c1ccc(S(=O)(=O)N2CC3(C)CC2CC(C)(C)C3)cc1 (centres undefined) | i | . | . | . | . | .
CC(C)(C)NC(=O)c1cc2nc3c(c(C(F)(F)F)n2n1)CCc1ccccc1-3 | i | . | . | . | . | .
COC(=O)c1c(N)c(C#N)c2n1CCCCC2 | i | -0.77 | 3.8* | 7512* | . | 2600
COc1cc2[nH]c(=S)n(C3CCCC3)c(=O)c2cc1OC | i | 0.18 | 2.9* | 13356* | 1768 | 2820
O=C(c1cccs1)c1coc2ccc(O)cc12 | . | -0.8 | . | . | . | .
Cc1cccn2c(=O)cc(O)nc12 | i | . | . | . | . | .
CCOC(=O)c1c(NC(=O)Cc2cccs2)sc(C(=O)N2CCCCC2)c1C | i | 0.83 | 12* | 17816* | 1812 | 6864*
CCOc1ccc(CNC(=O)CCn2c(=O)oc3ccccc32)cc1 | i | -0.067 | 5.4* | 5860 | 1400 | 2624
Cc1ccc(NC(=O)c2nccnc2C(=O)O)cc1C | . | -0.73 | . | . | . | .
O=C(O)CC12CSc3[nH]c(=O)sc3C1c1ccccc1OC2=O (centres undefined) | i | -0.3 | -0.32 | . | . | .
SMILES | BAP1 block | hDAT+cocaine | D1 mod | D1 PAM confirm | D1 no dopamine | Isoprot counter
c1ccc2c(c1)oc1c(Nc3ccc4c(c3)OCO4)ncnc12 | i | -0.82 | 3.1* | 6592* | . | 2980*
Clc1ccc(Cc2nn3c(Cn4nnc5ccccc54)nnc3s2)cc1 | i | 0.0029 | 5.3* | 9044* | 1448 | 3504*
Cn1ccccc1=Nc1cccc[n+]1C | i | . | . | . | . | .
COC(=O)c1ccsc1NC(=O)C1=COCCO1 | i | 0.81 | 9.1* | 17084* | 1496 | 3244*
CCCCc1nnc2n1N=C(c1ccc(Br)cc1)CS2 | i | . | . | . | . | .
CCOC(=O)Nc1c(C)n(C)n(-c2ccccc2)c1=O | i | -0.86 | 2 | . | . | .
CC(=O)OCCN1C(=O)c2cccc([N+](=O)[O-])c2C1=O | i | . | . | . | . | .
CC(=O)Nc1ccc(Oc2cc(NC(=O)c3cc(-c4ccc(Cl)cc4)nc4ccccc34)cc([N+](=O)[O-])c2)cc1 | i | . | . | . | . | .
CCN(CC)CCN(C(=O)Cn1nnc(-c2ccc(OC)c(OC)c2)n1)C(C(=O)NC1CCCC1)c1ccc(F)cc1 (centres undefined) | . | 1.3 | . | . | . | .
Cc1ccc(Oc2ccccc2)c(NC=O)c1 | . | -0.053 | 4.9* | 12104* | 1524 | 3136
CCN(CC)c1ccc2c(c1)OC(N)=C(C#N)C2c1cccnc1 (centres undefined) | i | -1.8 | 9.3* | 13200* | 2064 | 5488*
Clc1ccccc1-c1nn2c(-c3ccncc3)nnc2s1 | i | 0.27 | 4.9* | 7940* | 1776 | 2952
CC1SC2(OC1=O)C1CC3CC(C1)CC2C3 (centres undefined) | i | . | . | . | . | .
CCN=C(Nc1ccc2c(c1)OCO2)SC1CC(=O)N(c2ccccc2F)C1=O (centres undefined) | i | -0.16 | 6.4* | 12104* | 2380 | 3376*
NC(=O)c1cc(-c2cccnc2)no1 | i | . | . | . | . | .
CCn1c(N2CCN(CC(=O)Nc3cccc(C)c3C)CC2)nc2ccccc21 | i | 1.2 | 0.0047 | . | . | .
O=C(Nc1ccc(S(=O)(=O)Nc2nccs2)cc1)C1CCCCC1 | i | 0.33 | . | . | . | .
CCOC(=O)c1c(NC(=O)c2cc(=O)c3ccccc3o2)sc2c1CCC2 | i | . | . | . | . | .
c1ccc(Cc2nnc3n2CCCCC3)cc1 | i | 0.23 | -0.082 | . | . | .
O=C(Nc1ccccc1C(F)(F)F)N1CCN(c2ccc3nnc(-c4ccc(F)cc4)n3n2)CC1 | i | 1.8 | 3.9* | 7116* | 1528 | 3496*
CCSc1nnnn1-c1ccccc1 | . | -0.99 | . | . | . | .
CCc1ccc(C2C(C#N)=C(N)SC(N)=C2C#N)cc1 | i | -0.45 | 1.9 | . | . | .
O=C(NCCN1CCOCC1)c1ccc2c(c1)N(Cc1ccccc1F)C(=O)CS2 | i | . | -0.033 | . | . | .
Fc1ccccc1-n1nnnc1SCc1ccccc1Cl | i | . | . | . | . | .
COC(=O)C1=C(C)NC(C)=C(C(=O)OCCCBr)C1c1cccc([N+](=O)[O-])c1 (centres undefined) | i | . | . | . | . | .
CCOc1cc(CNCCO)cc(Br)c1OCc1ccccc1Cl | . | 1.3 | . | . | . | .
CCN(C#N)c1nc(NC(C)C)nc(NC(C)C)n1 | i | 0.0098 | 9.7* | 22184* | 1544 | 6052*
CNC(=O)C(O)C(O)C(=O)NC (centres undefined) | i | . | . | . | . | .
CSc1ccc(-c2nc(CSCC(=O)N3CCOCC3)c(C)o2)cc1 | i | -0.41 | 26* | 5664 | 1536 | 3268
